# Measurements reported in the supplement of paper PMC10503962.
# System: Trichuris muris adult worms
# Experiment: mean motility score (Paragon pixel variance) of adult worms (arbitrary units); higher = more motile worms, i.e. less anthelmintic effect; extreme values may be limits of the assay
# Details: 100 µM; 24 h
# Procedure, shortened: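 Single adult Trichuris muris worms, collected from infected NOD SCID mice, were placed in 96-well plates with 100 μL RPMI-1640 plus antibiotics and drug at 100 μM (1% v/v DMSO), then kept at 37°C and 5% CO2 for 24 h. Plates were filmed on an automated phenotyping platform (200 frames, 100 ms apart). Motility score came from Paragon pixel-variance analysis, averaged across replicate wells. Each drug had three worms in three wells, run on three separate occasions, with vehicle and positive controls.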
row,Compound,mean motility score
1,O=C1NC(=O)C(c2ccccc2)(c2ccccc2)N1 [phenytoin],2510
2,COc1cc2ncnc(Nc3ccc(F)c(Cl)c3)c2cc1OCCCN1CCOCC1 [gefitinib],1080
3,CC(=O)Oc1ccc(C(c2ccc(OC(C)=O)cc2)c2ccccn2)cc1 [bisacodyl],2870
4,OCC(O)CO [glycerin],3460
5,CCCCOc1cc(C(=O)NCCN(CC)CC)c2ccccc2n1 [dibucaine],2070
6,C=CC(=O)N1CCC[C@@H](n2nc(-c3ccc(Oc4ccccc4)cc3)c3c(N)ncnc32)C1 [ibrutinib],433
7,CN1CCN(C2=Nc3cc(Cl)ccc3Nc3ccccc32)CC1 [clozapine],2870
8,C[C@H](CS)C(=O)N1CCC[C@H]1C(=O)O [captopril],3330
9,COc1ccc(C(=O)CC(=O)c2ccc(C(C)(C)C)cc2)cc1 [avobenzone],3070
10,Cc1cc2cc3c(C)cc(=O)oc3c(C)c2o1 [trioxsalen],2070
11,Cc1cc(C(C)(C)C)cc(C)c1C=C1NCCN1 [xylometazoline],3760
12,Cc1ccc(-c2cc(C(F)(F)F)nn2-c2ccc(S(N)(=O)=O)cc2)cc1 [celecoxib],0
13,Cc1nc2ccc(CN(C)c3ccc(C(=O)N[C@@H](CCC(=O)O)C(=O)O)s3)cc2c(=O)[nH]1 [raltitrexed],3030
14,CCN(CC)C(C)CN1c2ccccc2Sc2ccccc21.Cl (stereo not given) [ethopropazine hydrochloride],114
15,Br.CCCCCCCCCCCCCCCC[N+](C)(C)CCN(Cc1ccc(OC)cc1)c1ncccn1 [thonzonium bromide],0
